# Source: PubChem BioAssay (National Center for Advancing Translational Sciences (NCATS))
# An excerpt weighted towards active compounds, which were near 9.4% of everything screened.
# Rab9 prom act: qHTS Assay for Rab9 Promoter Activators; Huh7 Rab9 promoter-luciferase reporter, luminescence, 24 h; Potency, µM (top dose mostly 9.22 µM), for inactives: top-dose activation, negative = inhibition, most hits filed as activators; hit rate 2.8% among 320,000; AID 485297, 2010; further: % of control where 0% means no effect; nearly all actives have a fitted effect of over 60% in size
#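 Cells were plated at 1500 per well in reduced-serum medium with 10% FBS and left 2 h. Compound in DMSO was then added for 24 h at 37 °C. Reporter signal was read by luminescence after 10 min with luciferase detection reagent.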
# ELG1 genotoxic: qHTS screen for small molecules that induce genotoxicity in human embryonic kidney (HEK293T) cells expressing luciferase-tagged ELG1. hit rate 1.3% among 330,000. Potency, µM (doses to about 46 µM), without a hit: at the highest dose activity change, positive = activation, most hits filed as activators. HEK293T ELG1-luciferase reporter, luminescence, 16 h. AID 504466, 2011; further: % of control where 0% means no effect; nearly all actives have a fitted effect of over 60% in size
#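 HEK293T cells expressing luciferase-tagged ELG1 were exposed to compound or DMSO vehicle for 16 hr at 37 °C and 5% CO2. Luciferase activity was then measured with ONE-Glo after 30 min at room temperature.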
# SMN2 splice up: qHTS Assay for Enhancers of SMN2 Splice Variant Expression | HEK293 SMN2-luciferase splicing reporter, luminescence, 30-36 h | Potency, µM (doses to about 46.1 µM), inactives show at the top dose activity change, positive = activation, usual class: activators | hit rate 2.8% among 210,000; further: % of control where 0% means no effect; nearly all actives have a fitted effect of over 55% in size
#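 HEK293 cells carry an SMN2 minigene-luciferase reporter in which exon 7 inclusion puts luciferase in frame. Cells were seeded at 2000 cells/well, attached for 10-12 hours, then exposed to compounds for 30-36 hours at 37C before ONE-Glo luminescence.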
# FLuc modulator: qHTS profiling assay for firefly luciferase inhibitor/activator using purifed enzyme and Km concentrations of substrates (counterscreen for miR-21 project). purified FLuc, Km substrates, luminescence inhibition. AID 588342, 2011. Potency, µM (highest dose often 57.5 µM), without a hit: top-dose activity change, negative = inhibition, most hits filed as inhibitors. hit rate 6.9% among 360,000;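 further: plate controls were vehicle for no effect and reference inhibitor for full effect; nearly all actives have a fitted effect of over 55% in size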
# Target sequence (P08659 whole entry, looked up): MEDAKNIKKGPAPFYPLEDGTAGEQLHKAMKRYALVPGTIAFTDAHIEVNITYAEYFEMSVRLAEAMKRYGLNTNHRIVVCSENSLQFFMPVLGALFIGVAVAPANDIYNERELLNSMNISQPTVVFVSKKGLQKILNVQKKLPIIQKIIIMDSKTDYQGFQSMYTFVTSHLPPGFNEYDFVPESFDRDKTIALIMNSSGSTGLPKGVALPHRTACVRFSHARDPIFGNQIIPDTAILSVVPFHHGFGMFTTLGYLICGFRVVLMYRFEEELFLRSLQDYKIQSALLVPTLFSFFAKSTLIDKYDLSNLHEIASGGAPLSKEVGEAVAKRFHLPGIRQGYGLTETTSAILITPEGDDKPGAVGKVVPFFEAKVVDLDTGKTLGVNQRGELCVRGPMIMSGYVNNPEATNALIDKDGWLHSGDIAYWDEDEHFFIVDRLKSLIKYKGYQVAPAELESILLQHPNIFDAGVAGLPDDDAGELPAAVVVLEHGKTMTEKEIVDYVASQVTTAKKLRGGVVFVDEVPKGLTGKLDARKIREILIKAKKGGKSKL
#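 Purified P. pyralis luciferase (10nM final) with 10uM D-luciferin and 10uM ATP (Km levels) in 50mM Tris acetate pH 7.5, 10mM Mg acetate, 0.01% Tween-20, 0.05% BSA; qHTS 6-point titration, ~60 µM downward; luminescence read.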
# NPC1 promoter act: qHTS Assay for NPC1 Promoter Activators; AID 485313, 2010; Huh7 NPC1 promoter luciferase reporter, 24 h; hit rate 2.4% among 320,000; Potency, µM (highest dose often 9.22 µM), for the others: top-dose activation, usual class: activators; further: % of control where 0% means no effect; nearly all actives have a fitted effect of over 60% in size
#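 Luminescence from an NPC1 promoter-driven luciferase reporter in stably transfected Huh7 cells was measured after 24 h compound treatment at 37 °C, followed by 10 min ambient incubation with luciferase detection reagent.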
# ELG1 repair inh: qHTS screen for small molecules that inhibit ELG1-dependent DNA repair in human embryonic kidney (HEK293T) cells expressing luciferase-tagged ELG1 | HEK293T ELG1-luciferase reporter, luminescence, 16 h; DNA damage induced by 5-fluorouridine | hit rate 2.3% among 330,000 | Potency, µM (series often up to 46.1 µM), without a hit: at the highest dose activity change, negative = inhibition, actives largely listed as inhibitors; further: on the % scale 0 is the no-effect control and ±100 the full control effect; nearly all actives have a fitted effect of over 55% in size
#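 Quantitative HTS, concentration-response format. 2,000 cells/well co-treated with 5-fluorouridine and compound, 16 hr in 5% CO2 at 37 °C; ONE-Glo luminescence read after 30 min.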
# Starred values were filed as active, the others as inactive; ? = inconclusive; . = not tested or not shown; [ ] = another dose, or the depositor's remark. The call rests on the fitted dose curve; in most records, active means well fitted curve in the direction sought with a large enough effect; inconclusive means small, poorly fitted or top-dose-only effect, or another doubt; inactive means no such curve, though single readings can be large; an effect the other way counts as inactive or inconclusive. Potency means the concentration at half of the fitted maximal effect.
SMILES,Rab9 prom act,ELG1 genotoxic,SMN2 splice up,FLuc modulator,NPC1 promoter act,ELG1 repair inh
NS(=O)(=O)c1ccc(CCNC(=O)c2ccc(Cl)c(S(=O)(=O)N3CCCCC3)c2)cc1,.,-8%,.,.,.,16µM*
C=C(C=O)C[C@@H]1C[C@H](O)C2OC3C[C@]4(C)OC5/C=C\CC6OC7C(CC=CCC6OC5CCCC4OC3CC2O1)OC1CC2OC3CC(=O)OC3C[C@@H](C)C[C@@]2(C)OC1C[C@@H]7C (some centres not stated),-45%,-12%,.,-2%,-46%,4.1µM*
O=C(CNC(=O)c1ccc(Cl)cc1)OCC(=O)c1ccc2c(c1)OCCO2,2%,-7%,11%,21µM*,-2%,?
C=CCN1CCc2cccc3c2C1Cc1ccc(O)c(O)c1-3 (configuration not stated),.,.,-77%,.,.,.
Cc1cc(C)nc(N/N=C/C2=C(O)CC(c3ccccc3)CC2=O)n1 (configuration not stated),-6%,6%,.,1%,-6%,?
O=c1oc2ccccc2c(O)c1C(c1ccc([N+](=O)[O-])cc1)c1c(O)c2ccccc2oc1=O,2%,-10%,-10%,19µM*,-4%,6%
[O-][Cl+]O,.,.,3%,.,.,.
CCCCn1c(O)c(C(C)=NCCc2c[nH]c3ccccc23)c(=O)[nH]c1=O,-11%,-5%,.,-2%,7%,?
BrCCBr,.,.,-2%,.,.,.
CNc1ccc2oc(C[C@@H]3OC4(CC[C@@H]3C)O[C@H]([C@@H](C)C(=O)c3ccc[nH]3)[C@H](C)C[C@H]4C)nc2c1C(=O)O (some centres not stated),.,.,-104%,.,.,.
O=[N+]([O-])C(Br)Br,.,.,18%,.,.,.
O=C(Oc1ccc(S(=O)(=O)F)cc1F)c1ccccc1Cl,.,.,-7%[9.22 µM],.,.,.
CCC12CCN(CCc3ccc(F)cc3)CC1Oc1c(O)cccc12 (configuration not stated),.,.,.,12%,.,.
CCN(CC)c1ccc(C=C2C(=O)NC(=S)NC2=O)cc1,-9%,?,.,19µM*,-5%,15%
Cc1ccccc1NP(=O)(Oc1ccccc1F)Oc1ccccc1F,-1%,-6%,2%,-1%,-2%,23µM*
Cc1ccccc1Cn1cccc(C(=O)Nc2nc3ccccc3s2)c1=O,.,.,.,0.43µM*,.,.
C1C[C@@H]2CN(CCCN3CCOCC3)[C@@H](C1)O2,.,.,4%[9.22 µM],.,.,.
CCCCOc1ccc(CN2CCN(CCO)CC2)cc1,7%,?,-12%,-14%,9%,19%
Cc1cccc(N=Nc2ccc(N(C)C)cc2)c1,1.3µM*,4.6µM*,.,0.67µM*,0.63µM*,?
CCCCN1C(=O)NC(=O)C2(Cc3c(nc4c(C)cccn4c3=O)N3CCc4ccccc4C32)C1=O (configuration not stated),-6%,-27%,-44%,3%,2%,21µM*
Cc1cccn2c(=O)c3c(nc12)N1CCc2ccccc2C1C1(C3)C(=O)NC(=O)N(C)C1=O (configuration not stated),3%,-17%,-9%,1%,9%,13µM*
NS(=O)(=O)C[C-]1C=C[CH]([Sb-]([Cl])([Cl])([Cl])([Cl])[Cl])C=C1.c1ccncc1 (configuration not stated),.,.,3%[9.22 µM],.,.,.
Oc1cccc(/C=N/NP(=S)(c2ccccc2)c2ccccc2)c1,-3%,3%,-14%,24µM*,1%,-20%
C[C@@H]1O[C@@H](O[C@H]2C[C@@H](O)[C@]3(CO)[C@@H]4C(CC[C@]3(O)C2)[C@@]2(O)CC[C@H](C3COC(=O)C3)[C@@]2(C)C[C@H]4O)[C@H](O)[C@H](O)[C@H]1O (some centres not stated),-38%,-51%,.,2%,-34%,1.8µM*
O=C1NC(=O)C(=Cc2cc(Cl)ccc2OCc2ccc(C(=O)O)cc2)C(=O)N1,-1%,0%,-9%,24µM*,-2%,14%
SMILES,Rab9 prom act,ELG1 genotoxic,SMN2 splice up,FLuc modulator,NPC1 promoter act,ELG1 repair inh
O=C(Oc1ccccc1)c1cc2ccccc2o1,0%,1%,1%,9.5µM*,0%,24%
O=C(Nc1ccc2c(c1)OCCO2)c1cccn(Cc2cccc(F)c2)c1=O,.,.,.,21µM*,.,.
COc1ccc(-n2c(=S)[nH]c3c(sc(=S)n3-c3ccccc3)c2=O)c(OC)c1,-3%,0%,.,11µM*,-7%,0%
Cc1cccc(Cn2cccc(C(=O)Nc3ccc(F)cc3F)c2=O)c1,.,.,.,-3%,.,.
Nc1c(C(=O)NCc2ccco2)c2nc3ccccc3nc2n1CCN1CCCCC1,0%,-11%,9%,1%,-11%,?
CCCSC(=O)Cl,.,.,1%,.,.,.
Cc1ccc(NC(=O)c2snnc2C)cc1Cl,-1%,18%,-3%,-12%,-4%,?
CCNc1cc(N2CCN(C)CC2)ccc1[N+](=O)[O-],-7%,1%,-9%,2%,-1%,-8%
Clc1nc(Cl)nc(Cl)n1,.,.,-29%,.,.,.
CN(c1ccc(OCC(=O)N2CCN(C/C=C/c3ccccc3)CC2)cc1)S(=O)(=O)c1cccs1,-23%,-7%,.,-2%,-8%,13µM*
CN(C)S(=O)(=O)c1ccc(C(=O)NNc2nc(-c3ccccc3)c3cc(Br)ccc3n2)cc1,0%,-7%,-12%,1%,-2%,23µM*
CCC12CCN(C)CC1Oc1c(C)cccc12 (configuration not stated),.,.,.,-2%,.,.
CC(C)(C)n1ncc2c(=O)n(Cc3cccc(Cn4cnc5c(cnn5C(C)(C)C)c4=O)c3F)cnc21,.,-5%,.,.,.,8.2µM*
O=C(O)C[C@H]1NCc2cc3ccccc3nc21,.,.,-3%[9.22 µM],.,.,.
ClCCCCl,.,.,13%,.,.,.
CC(C)CON=O,.,.,-1%,.,.,.
